Inconclusive results are not listed. Activity calls are given as the source filed them. Calls come from the whole dose curve; as a rule, active = well fitted inhibition curve with a large enough effect; inconclusive = small, poorly fitted or top-dose-only effect; inactive = no such curve, though single readings can be large or run the other way.
assay: BET inhibitor-based combinations targeting novel dependencies in MECOM-rearranged (r) AML: SET-2 cell line (AID 2202231); conditions: SET-2 AML cells viability, CellTiter-Glo luminescence, 48 h; viability: stronger effect = lower value, series mostly up to about 46 µM; note: nearly all actives have a fitted effect of over 35% in size
Source text: Ecotropic viral insertion site 1 (EVI1) is located on chromosome 3q26.2 as part of the MECOM (MDS and EVI1 complex) locus. Under normal hematopoiesis, EVI1 is a regulator of hematopoietic stem cell maintenance and self-renewal and EVI1 levels decrease as the cells differentiate. In approximately 5-10% of de novo acute myeloid leukemia (AML) EVI1 is aberrantly expressed, including Chromosomal inv(3)(q21;q26.2) or t(3;3)(q21;q26.2) alterations (MECOM-r) that account for about 50% of AML with EVI1 overexpression 31. AMLs with high levels of EVI1 have a poor prognosis and an overall survival time averaging between 10-14 months. EVI1 overexpression confers resistance in leukemia cells, highlighting the need to develop new targeted therapies for EVI1 overexpressing AMLs.
Here, we performed an unbiased chemical drug screening by evaluating the single agent activity of a collection of 2,480 oncology-focused, approved and investigational drugs (NCATS Mechanism Interrogation Plates, MIPE v5.0) against a panel of seven AML cell lines. These included four MECOM-r cell-lines (AML-191, AML-194, UCSD-AML1 and HNT-34) and three non-MECOM-r AMLs (MV4-11, OCI-AML3 and SET-2). Exploiting the mechanistic redundancy built in the library, we identified target-level sensitivities in MECOM-r AML cells and relative activity as compared to other AML subtypes.
A collection of 2480 mechanistically annotated dugs (MIPE v5.0) was used to screen four 3q26.2 rearranged AML cell lines and three non-3q26.2 rearranged AML cell lines. This library purposely exploits redundancy by including multiple inhibitors of key onco-targets, while simultaneously encompassing mechanistic diversity, targeting more than 800 distinct mechanisms of action. Briefly, cells were seeded in 5 uL of growth media using a Multidrop Combi dispenser into 1536 well white polystyrene tissue culture treated plates (Corning) at a density of 500cells/well. For each cell-line, for each of the 2480 drugs in MIPE v5.0 library, an 11-point dose curve was generated via a 1536 pin-tool. Plates were incubated for 48 hr at standard incubator conditions, covered by a stainless steel gasketed lid to prevent evaporation. Cell viability was determined by luminescence based, Cell Titer Glo assay (Promega). In detail, 3 uL of Cell Titer Glo were added to each well and plates were incubated at room temperature for 15 min with a stainless-steel lid in place. Luminescence readings were taken using a Viewlux (PerkinElmer) with a 2 s exposure time per plate. Compound dose-response curves were normalized to DMSO and empty well controls on each plate. Quantitative drug activity data from dose-response curves was determined utilizing area Under the Curve (AUC) and Z-transformed AUC (Z-AUC, a mean-centering transformation applied to each individual cell-line screened).
Potency is the fitted concentration of half-maximal effect.

Row | Structure (SMILES) | viability | Potency
1 | C[C@]12CC[C@@H]3c4ccc(OC(=O)N(CCCl)CCCl)cc4CC[C@H]3[C@@H]1CC[C@@H]2OP(=O)(O)O | 112% (inactive) | –
2 | Cn1c(CCCC(=O)O)nc2cc(N(CCCl)CCCl)ccc21 | 78.5% (inactive) | –
3 | CNCC(O)c1ccc(O)cc1 (stereo not given) | 116% (inactive) | –
4 | C[C@]12CCC(=O)C(O)=C1CC[C@@H]1[C@@H]2CC[C@]2(C)C(=O)CC[C@@H]12 | 97.8% (inactive) | –
5 | O=C(O)C(=O)c1cn(Cc2ccccc2)c2ccc(-c3ccc(OC(F)(F)F)cc3)cc12 | 98.6% (inactive) | –
6 | C[C@H]1[C@H](O)[C@@H](C)/C=C/C=C/CC/C=C/C=C/C=C/C=C/[C@H](O[C@@H]2O[C@H](C)[C@@H](O)[C@H](N)[C@@H]2O)C[C@@H]2O[C@](O)(C[C@@H](O)[C@H](O)CC[C@@H](O)C[C@@H](O)C[C@@H](O)CC(=O)O[C@H]1C)C[C@H](O)[C@H]2C(=O)O | 99% (inactive) | –
7 | COc1cc([C@@H]2c3cc4c(cc3[C@@H](O)C3COC(=O)C32)OCO4)cc(OC)c1O (stereo not given in full) | – | 468 nM (active)
8 | N#CC(O[C@@H]1O[C@H](CO[C@@H]2O[C@H](CO)[C@@H](O)[C@H](O)[C@H]2O)[C@@H](O)[C@H](O)[C@H]1O)c1ccccc1 (stereo not given in full) | 93.9% (inactive) | –
9 | CC[C@@]1(O)C(=O)OCc2c1cc1n(c2=O)Cc2cc3ccccc3nc2-1 | – | 13.2 nM (active)
10 | O=S(=O)(F)Cc1ccccc1 | 112% (inactive) | –
11 | CC1(C)C(=O)N(c2ccc(C#N)c(C(F)(F)F)c2)C(=S)N1Cc1ccc(-c2cn[nH]n2)cc1 | – | 16600 nM (active)
12 | C/C1=C/C[C@@H](/C(C)=C/c2csc(C)n2)OC(=O)C[C@H](O)C(C)(C)C(=O)[C@H](C)[C@@H](O)[C@@H](C)CCC1 | – | 93.4 nM (active)
13 | CC(C)[C@]12O[C@H]1[C@@H]1O[C@@]13[C@@]1(C)CCC4=C(COC4=O)[C@@H]1C[C@@H]1O[C@@]13C2=O | – | 83.3 nM (active)
14 | COc1cc(C)[nH]c(=O)c1CNC(=O)c1c(C)n([C@H](C)C2CCOCC2)c2ccccc12 | 113% (inactive) | –
15 | CCCN1CCO[C@@H]2c3cc(O)ccc3OC[C@H]21 | 92% (inactive) | –
16 | COCC1(CO)C(=O)C2CCN1CC2 (stereo not given) | – | 26300 nM (active)
17 | COC12C(COC(N)=O)C3=C(C(=O)C(C)=C(N)C3=O)N1CC1C2N1C (stereo not given) | 107% (inactive) | –
18 | COc1cc(C)[nH]c(=O)c1CNC(=O)c1c(C)n([C@H](C)C2CCN(CC(F)(F)F)CC2)c2ccccc12 | 101% (inactive) | –
19 | CC(C)(O)C(=O)Nc1ccc([N+](=O)[O-])c(C(F)(F)F)c1 | – | 23500 nM (active)
20 | COc1cc2cc(c1Cl)N(C)C(=O)C[C@H](OC(=O)C(C)C)[C@]1(C)O[C@@H]1[C@H](C)[C@@H]1C[C@@](O)(NC(=O)O1)[C@H](OC)/C=C/C=C(\C)C2 | – | 2.1 nM (active)

Row | Structure (SMILES) | viability | Potency
21 | Cc1sc2c(c1C)C(c1ccc(Cl)cc1)=NC(CC(=O)Nc1ccc(O)cc1)c1nnc(C)n1-2 (stereo not given) | – | 1320 nM (active)
22 | C[C@]12CC[C@H]3[C@@H](CCC4=CC(=O)CC[C@@]43C)[C@H]1CC[C@H]2OC(=O)CCC1CCCC1 | 96.4% (inactive) | –
23 | C[C@]12CC[C@H]3[C@@H](CC[C@@]45O[C@@H]4C(O)=C(C#N)C[C@]35C)[C@@H]1CC[C@@H]2O | 112% (inactive) | –
24 | C[C@@H]1CC[C@@]2(OC1)O[C@H]1C[C@H]3[C@@H]4CC=C5C[C@@H](O[C@@H]6O[C@H](CO)[C@@H](O[C@@H]7O[C@@H](C)[C@H](O)[C@@H](O)[C@H]7O)[C@H](O)[C@H]6O[C@@H]6O[C@@H](C)[C@H](O)[C@@H](O)[C@H]6O)CC[C@]5(C)[C@H]4CC[C@]3(C)[C@H]1[C@@H]2C | – | 8330 nM (active)
25 | CCOC(=O)Nc1ccc(NCc2ccc(F)cc2)cc1N | 102% (inactive) | –
26 | COC(=O)[C@@H](N)CCCN=C(N)N[N+](=O)[O-] | 109% (inactive) | –
27 | C/C(O)=C(\C#N)C(=O)Nc1cc(Br)ccc1Br | 90% (inactive) | –
28 | COC[C@@H](NC(C)=O)C(=O)NCc1ccccc1 | 112% (inactive) | –
29 | Cc1sc2c(c1C)C(c1ccc(Cl)cc1)=N[C@@H](CC(=O)OC(C)(C)C)c1nnc(C)n1-2 | – | 590 nM (active)
30 | O=C(Nc1ccncc1)C(=O)c1cn(Cc2ccc(Cl)cc2)c2ccccc12 | – | 525 nM (active)
31 | O=C(O)CNC(=O)C1C(=O)N(C2CCCCC2)C(=O)N(C2CCCCC2)C1=O | 114% (inactive) | –
32 | CC(=O)N1N=C(c2ccc(N)cc2)c2cc3c(cc2C[C@H]1C)OCO3 | 93.4% (inactive) | –
33 | CN(C)[C@@H]1C(=O)C(C(N)=O)=C(O)[C@@]2(O)C(=O)C3=C(O)c4c(O)cccc4[C@@](C)(O)[C@H]3[C@H](O)[C@@H]12 | 103% (inactive) | –
34 | CC(=O)Nc1ccc(OC[C@](C)(O)C(=O)Nc2ccc([N+](=O)[O-])c(C(F)(F)F)c2)cc1 | 114% (inactive) | –
35 | CN(C)NC(=O)CCC(=O)O | 87.9% (inactive) | –
36 | C#CCN(C)[C@H](C)Cc1ccccc1 | 96.9% (inactive) | –
37 | COC(=O)[C@]12CCC(C)(C)C[C@H]1[C@H]1C(=O)C=C3[C@@]4(C)C=C(C#N)C(=O)C(C)(C)[C@@H]4CC[C@@]3(C)[C@]1(C)CC2 | – | 2350 nM (active)
38 | CC(=O)OC[C@H]1O[C@@H]([S-])[C@H](OC(C)=O)[C@@H](OC(C)=O)[C@@H]1OC(C)=O.CC[PH+](CC)CC.[Au] | – | 1180 nM (active)
39 | CN(C)c1cc2c(cc1Sc1nc3c(N)nccc3n1CCNCC(C)(C)C)OCO2 | – | 1320 nM (active)
40 | CC1=C(O)C(=O)C=C2C1=CC=C1[C@@]2(C)CC[C@@]2(C)[C@@H]3C[C@](C)(C(=O)O)CC[C@]3(C)CC[C@]12C | – | 934 nM (active)

— PubChem BioAssay (NCATS)
